Assay outcomes deposited in PubChem by National Center for Advancing Translational Sciences (NCATS).
ELG1 genotox: induces genotoxicity in HEK293T cells with luciferase-tagged ELG1. Potency, µM (highest dose often 46 µM), without a hit: at the top dose activity change, positive = activation, actives largely listed as activators. actives 1.3% (n = 330,000). HEK293T ELG1-luciferase reporter, luminescence, 16 h. AID 504466; note: % of control where 0% means no effect; nearly all actives have a fitted effect of over 60% in size
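Cells (2,000/well) expressing the ELG1-luciferase fusion are dosed by pin tool and kept 16 hr at 37 °C, 5% CO2. Signal comes from ONE-Glo luciferase reagent after 30 min at room temperature.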
SMN2 splice enh: enhancers of SMN2 splice variant expression; HEK293 SMN2-luciferase splicing reporter, luminescence, 30-36 h; Potency, µM (doses to about 46.1 µM), for inactives: top-dose activity change, positive = activation, most hits filed as activators; actives 2.8% (n = 210,000); AID 1458; note: % of control where 0% means no effect; nearly all actives have a fitted effect of over 55% in size
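HEK293 cells carry an SMN2 minigene-luciferase reporter in which exon 7 inclusion puts luciferase in frame. Cells were seeded at 2000 cells/well, attached for 10-12 hours, then exposed to compounds for 30-36 hours at 37C before ONE-Glo luminescence.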
KinaseGlo FLuc: Kinase-Glo luciferase inhibition (counter-screen); Q27757; Kinase-Glo luciferase, ATP luminescence, 8 min; Potency, µM (doses to about 38.3 µM), for inactives: at the top dose activity change, negative = inhibition, actives largely listed as inhibitors; actives 0.28% (n = 200,000); AID 1379; note: % is set by controls: 0 for no effect and ±100 for the full control effect; nearly all actives have a fitted effect of over 60% in size
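Light output from Kinase-Glo luciferase with luciferin and 10 uM ATP in 50 mM imidazole pH 7.2, KCl, MgCl2, Tween 20, BSA; compound pin-delivered, 8-min ambient incubation, then luminescence read.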
FLuc counter: counter-screen for miR-21 project: firefly luciferase inhibitors or activators; P08659; purified FLuc, Km substrates, luminescence inhibition; Potency, µM (doses to about 57.5 µM), inactives show at the highest dose activity change, negative = inhibition, actives largely listed as inhibitors; actives 6.9% (n = 360,000);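 note: plate controls were vehicle for no effect and reference inhibitor for full effect; nearly all actives have a fitted effect of over 55% in size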
Target sequence (P08659 whole entry, looked up): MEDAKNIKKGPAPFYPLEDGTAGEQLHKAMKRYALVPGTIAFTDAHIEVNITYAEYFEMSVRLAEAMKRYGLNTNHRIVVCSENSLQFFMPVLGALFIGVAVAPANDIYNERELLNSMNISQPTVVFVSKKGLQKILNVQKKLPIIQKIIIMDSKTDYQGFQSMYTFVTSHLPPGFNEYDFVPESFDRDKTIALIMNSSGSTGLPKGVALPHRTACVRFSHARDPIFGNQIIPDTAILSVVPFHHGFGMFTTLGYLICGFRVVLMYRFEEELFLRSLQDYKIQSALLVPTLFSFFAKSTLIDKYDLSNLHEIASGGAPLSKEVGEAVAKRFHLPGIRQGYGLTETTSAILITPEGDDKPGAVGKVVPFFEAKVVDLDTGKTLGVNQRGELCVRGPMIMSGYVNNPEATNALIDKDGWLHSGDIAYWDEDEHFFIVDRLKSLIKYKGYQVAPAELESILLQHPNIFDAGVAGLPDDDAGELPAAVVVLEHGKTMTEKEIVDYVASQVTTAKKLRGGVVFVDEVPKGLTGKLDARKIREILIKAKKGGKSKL
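Biochemical qHTS of compounds, final roughly 60 µM downward over six points, against 10 nM purified firefly luciferase using Km concentrations of substrates (10 uM D-luciferin, 10 uM ATP) in Tris acetate pH 7.5 buffer; luminescence output.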
NPC1 prom act: activates the NPC1 promoter | Potency, µM (doses to about 9.22 µM), without a hit: top-dose activation, hits mostly activators | Huh7 NPC1 promoter luciferase reporter, 24 h | AID 485313 | actives 2.4% (n = 320,000); note: % of control where 0% means no effect; nearly all actives have a fitted effect of over 60% in size
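Readout is luciferase luminescence, reflecting NPC1 promoter activation in stably transfected Huh7 cells after 24 h compound exposure at 37 °C in reduced-serum medium with 10% FBS.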
Rab9 prom act: activates the Rab9 promoter | actives 2.8% (n = 320,000) | Huh7 Rab9 promoter-luciferase reporter, luminescence, 24 h | Potency, µM (series often up to 9.22 µM), without a hit: at the highest dose activation, negative = inhibition, hits mostly activators; note: % of control where 0% means no effect; nearly all actives have a fitted effect of over 60% in size
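Luciferase signal after 10 min detection reagent at ambient indicates Rab9 promoter upregulation; stably transfected Huh7 cells were treated 24 h with compound in DMSO at 37 °C, 5% CO2.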
* marks the source's active call; other numbers are inactive results; ? = inconclusive; / = no result given. A selection: hits, their analogues and other compounds. The true share with any hit is near 7.5%. Calls come from the whole dose curve; as a rule, active = well fitted curve in the direction sought with a large enough effect; inconclusive = small, poorly fitted or top-dose-only effect, or another doubt; inactive = no such curve, though single readings can be large; an effect the other way counts as inactive or inconclusive. Potency is the fitted concentration of half-maximal effect.

SMILES | ELG1 genotox | SMN2 splice enh | KinaseGlo FLuc | FLuc counter | NPC1 prom act | Rab9 prom act
Cc1cccc(CNc2ncnc3ccc(-c4ccccc4CN(C)C)cc23)c1 | / | -25% | -3% | / | / | /
Cc1ccccc1NS(=O)(=O)c1ccc(Br)s1 | / | 0% | / | -18% | / | /
O=C(N/N=C/c1ccccc1OCc1ccccc1)c1cccnc1 | -2% | 14% | -2% | 11µM* | -1% | 0%
COc1cc(C2Nc3cccc4cccc(c34)N2)ccc1O | -2% | / | / | 13µM* | ? | 18%
Oc1ccc2ccccc2c1CNc1ccc(Br)cn1 | 13% | / | / | 24µM* | -3% | 1%
Cc1cc(C(=O)COc2cccc([N+](=O)[O-])c2)c(C)n1C1CC1 | ? | / | / | 2.4µM* | 2.2µM* | 3.2µM*
Cc1cccc(C(=O)Nc2nnc(-c3ccco3)o2)c1 | 1% | 28% | 2% | -15% | 10% | 1%
O=C(CSc1nc(=O)n(Cc2ccco2)c2c1CCC2)NCc1ccccc1 | / | / | / | -10% | / | /
Cc1ccc(CCNC(=O)c2cn(C)c3ccc(S(=O)(=O)N4CCCCC4)cc3c2=O)cc1 | / | -5% | / | 2% | / | /
O=C1C2CC=CCC2C(=O)N1Cc1nnc(-c2ccc(Cl)cc2)o1 (stereo not given) | ? | 24% | 1% | 19µM* | 12% | ?
CC1(C)CC=C(O[Si](C)(c2ccccc2)c2ccccc2)CC1 | / | -5% | 1% | / | / | /
N#Cc1ccc(-c2csc(NC3=NCCCCC3)n2)cc1 | 14% | ? | 0% | ? | 13% | 24%
COc1ccc(CNS(=O)(=O)c2cc3c(cc2Cl)N(C(C)=O)CCO3)cc1 | / | / | / | -7% | / | /
COc1ccc(C(=O)COC(=O)c2ccccc2NS(=O)(=O)c2ccc(O)c([N+](=O)[O-])c2)cc1 | 0% | / | / | 11µM* | -3% | 0%
Cc1ccc(NC(=O)CSc2nc(=O)n(Cc3cccnc3)c3c2CCC3)cc1F | / | / | / | -9% | / | /
Cc1ccc(CNC(=O)C(=O)NCC(c2cccnc2)N2CCN(c3ccc(F)cc3)CC2)cc1 (stereo not given) | / | / | / | 3% | / | /
c1ccc(CCSc2nccn2-c2ccccc2)cc1 | ? | 20µM* | -1% | 3.4µM* | 2.8µM* | 3.2µM*
CCCOC(=O)C(C)n1nnc2sc(-c3ccccc3)cc2c1=O (stereo not given) | / | -7% | / | ? | / | /
CCOc1ccc(OCC)c(NC(=O)C2CCN(S(=O)(=O)c3cn(C)cn3)CC2)c1 | / | / | / | 5% | / | /
COc1cccc(Cn2nnc(C(=O)NCc3ccc(Cl)cc3Cl)c2N)c1 | / | 6% | / | -1% | / | /
O=C(NNc1nc2cc3c(cc2s1)OCO3)c1ccc(F)cc1 | -3% | 20% | 1% | ? | 3% | 13%
O=C(Nc1ccc2ccccc2c1)c1ccc(Cl)cc1 | 0.92µM* | / | / | 0.54µM* | 0.5µM* | 0.32µM*
COc1ccc(NC(=O)Nc2ccc(F)cc2F)cc1 | ? | 20µM* | -6% | 5.4µM* | 2.2µM* | 2.8µM*
C(=C\c1nc(-c2ccccc2)oc1Nc1ccc2ccccc2c1)/c1ccccc1 | / | 7% | 1% | / | / | /
COc1cccc2sc(Nc3nc(-c4cc5ccccc5oc4=O)cs3)nc12 | 6% | -8% | 0% | ? | -26% | -19%
CC(=O)Cc1nsc(NC(=O)c2cc(-c3ccccc3Cl)oc2C)n1 | 3% | -5% | -3% | ? | 2% | -11%
COC(=O)Cc1ccc(NC(C)=O)cc1 | 5% | / | / | 0% | 7% | -4%
CC(C)(CO)NC(=O)c1ccc2c(c1)C(=O)c1ccccc1-2 | 23µM* | / | / | 19µM* | 2.5µM* | ?
CCc1ccc(-c2[nH]nc3nc(-c4cc(OC)ccc4OC)cc(C(=O)O)c23)cc1 | / | / | / | 1.9µM* | / | /
OC[C@@H](O)[C@@H](O)CCc1ccccc1 | / | 6% | 2% | / | / | /
